TRHR agonist – qHTS for Small Molecule Agonists and Allosteric Enhancers of Human TRH Receptor: Primary Screen for Agonists | 0.18% of 360,000 active | activation, % at 2 µM | AID 493084, 2011 | TRHR cells, calcium flux fluo-8, FDSS agonist mode | Thyrotropin-releasing hormone receptor (Homo sapiens), P34981
Target sequence (P34981 whole entry, looked up): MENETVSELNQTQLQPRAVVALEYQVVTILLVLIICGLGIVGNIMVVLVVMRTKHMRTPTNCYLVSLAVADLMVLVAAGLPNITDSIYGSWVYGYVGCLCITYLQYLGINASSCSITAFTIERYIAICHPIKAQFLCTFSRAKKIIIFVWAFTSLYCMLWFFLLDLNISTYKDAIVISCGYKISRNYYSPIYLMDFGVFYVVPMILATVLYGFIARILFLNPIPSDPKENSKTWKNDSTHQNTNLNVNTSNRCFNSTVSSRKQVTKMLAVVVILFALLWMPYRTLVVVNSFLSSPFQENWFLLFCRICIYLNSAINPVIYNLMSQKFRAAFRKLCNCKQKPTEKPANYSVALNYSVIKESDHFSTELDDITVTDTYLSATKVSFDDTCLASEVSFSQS
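In this calcium-flux screen, cells bearing human TRHR are dye-loaded with fluo-8, baselined for 10 cycles, then exposed to library compounds; positive kinetic calcium responses during the agonist phase mark hits, with TRH as control.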
D1 antagonist – Antagonist of Human D 1 Dopamine Receptor: qHTS. D(1A) dopamine receptor (Homo sapiens), P21728. HEK293 TREx D1 cells, calcium flux, dopamine EC80; active compounds read low. activity change, negative = inhibition, % at 10 µM. 3.2% of 360,000 active; in the data active = activity change below about -30%
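Using tetracycline-induced force-coupled D1 Hek293 cells and a calcium dye, signals were followed for 180 s after compound, then for 180 s after EC80 dopamine, to detect inhibitors.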
D1 potentiator – Potentiators of Human D1 Dopamine Receptor: qHTS. 0.036% of 360,000 active. potentiation, % at 10 µM. D(1A) dopamine receptor (Homo sapiens), P21728. AID 504651, 2011. HEK293 TREx D1 cells, calcium flux, dopamine EC20 potentiation; in the data active = potentiation above about 30%
D1 agonist – Allosteric Agonists of the Human D1 Dopamine Receptor: qHTS. HEK293 T-REx D1 cells, calcium flux, agonist mode. activation, % at 2 µM. AID 504660, 2011. 1% of 360,000 active
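Tetracycline-induced HEK293 TREx D1 cells, force-coupled to calcium signalling, were dye-loaded with a no-wash calcium kit. Compound was pin-added after a 10 s baseline. Fluorescence was read kinetically at 1 cycle/s for 180 s, with calcium rises flagged as agonism.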
TRHR enhancer – qHTS for Small Molecule Agonists and Allosteric Enhancers of Human TRH Receptor: Primary Screen for Enhancers; Thyrotropin-releasing hormone receptor (Homo sapiens), P34981; TRHR cells, fluo-8 calcium fluorescence, EC20 TRH enhancement; enhancement, % at 2 µM; 0.66% of 360,000 active; AID 493056, 2011; in the data active = enhancement above about 30%
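TRHR-expressing cells loaded with fluo-8 calcium dye were read kinetically (ex 480/em 530) during compound addition, then stimulated with an EC20 of TRH (10 nM final). Enhancement of the Gq-mediated intracellular calcium response was scored.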
Large screens that a line does not name were inactive; ! = repeats disagree. Sampled rows, rich in hits. Any-hit rate of the full collection: about 4.6%. Rule as the data show it, unless noted: active = activation above about 30%; inactive = the rest.

CC(=O)N1CCc2cc(S(=O)(=O)CCC(=O)NCc3ccc(F)cc3)ccc21	none
O=c1oc2ccc3ccccc3c2cc1-c1nnc(Nc2ccccc2F)s1	none
O=C1OCC2=C1C(c1ccc(F)cc1)CC(=O)N2c1ccc(F)cc1 (configuration not stated)	none
Brc1ccc(C2=CC(c3cccs3)n3ncnc3N2)cc1 (configuration not stated)	TRHR agonist 66, D1 agonist 60
CC(=O)Nc1cccc(NC(=O)c2cccc3cccnc23)c1	none
C#CCSc1nnc(CSc2nc3ccccc3s2)n1-c1ccccc1	D1 antagonist -30
COc1ccc(CCn2c(C3CCCCC3)nc3c(c(=O)c4ccccc4n3C)c2=O)cc1	D1 antagonist -39, D1 agonist 126
Cc1[nH]nc2c1C(c1ccc(-c3ccccc3C#N)o1)C(C#N)=C(N)O2 (configuration not stated)	none
COc1ccc(-n2c(=O)c3c4c(sc3n(CC(=O)N3CCCCC3C)c2=O)CCC4)c(OC)c1 (configuration not stated)	D1 antagonist -71.3
O=C(c1ccccc1F)c1cc2c(cc1[N+](=O)[O-])OCCO2	none
CCCN(CCC)CC(O)Cn1cc(/C=C/C(=O)c2ccc(OCC)cc2)c2ccccc21 (configuration not stated)	D1 antagonist -32, D1 agonist 69
CCN(CC(=O)Nc1c(F)cccc1F)C(=O)c1ccc2c(=O)n3c(nc2c1)CCC3	none
CC(=O)Nc1ccc(NC(=O)C(C)OC(=O)c2cccs2)cc1 (configuration not stated)	D1 antagonist -37
C=CCn1c(O)c(N=Nc2ccccc2)c2ccccc21	none
CC(=O)Nc1cccc(OC(=O)COc2ccc(Br)cc2)c1	D1 antagonist -30.5
CCOC(=O)c1cnc2c(ccc3ccccc32)c1Nc1ccccc1O	D1 antagonist -47
CN(c1ccccc1)S(=O)(=O)c1ccc(NC(=O)c2nc(S(C)(=O)=O)ncc2Cl)cc1	D1 antagonist -46.7
Cc1ccc(OCC(=O)N(Cc2ccco2)Cc2ccc(C)o2)cc1	none
c1ccc(Nc2ccnc(Nc3ccccc3)n2)cc1	D1 antagonist -34
CC(=O)c1ccc(N2CCN(S(=O)(=O)c3cc(-c4onc(C)c4C)ccc3C)CC2)cc1	none
COc1ccc(/C=N/Nc2ncnc3c2[nH]c2ccccc23)c(OC)c1OC	none
Cc1ccc(C2CCN(C(=O)Nc3ccc(Cl)c(Cl)c3)C2)cc1 (configuration not stated)	D1 antagonist -45
COc1ccc(-c2nc3ccccc3s2)cc1NC(=O)c1ccccc1OC	TRHR enhancer 34
O=C(COc1ccccc1)Nc1nn[nH]n1	none
Cc1ccc(C)c(Cn2c(SCC(=O)N(C)Cc3ccccc3)nc3ccccc32)c1	none
CCOc1ccc(C(=O)/C=C/c2cc(OC)c(OC)c(OC)c2)cc1	D1 antagonist -49.5
COC(=O)c1[nH]c2cccc(OC)c2c1NC(=O)CCN1CCC(C)CC1	none
Cc1cccn2c3c(c(=O)nc12)C(c1ccc(F)cc1)CC(=O)N3 (configuration not stated)	none
CC(C)CCOCC(=O)Oc1ccccc1C(=O)O	TRHR enhancer 30.0
Cc1ccc(CNC(=O)c2ccc(CSCc3ccc(Cl)cc3)o2)cc1	none
CCCCC(Sc1nc2cc3c(cc2c(=O)n1CCCC(=O)NCc1ccc(OC)cc1)OCO3)C(=O)OCC (configuration not stated)	none
Cc1ccc([N+](=O)[O-])cc1NC(=O)Nc1ccc(S(N)(=O)=O)cc1	D1 antagonist -79
CCc1ccc(Nc2cc(=O)n(C3CCCCC3)c(=O)[nH]2)cc1	D1 antagonist -35, D1 agonist 34
CCNC(=O)c1c(NC(=O)c2nc(S(=O)(=O)CC)ncc2Cl)sc2c1CCCC2	D1 antagonist -54.5
c1ccc(Cc2nnc3sc(Nc4ccccc4)nn23)cc1	D1 antagonist -45
O=C(CSc1ncnc2ccccc12)N1CCCC1	D1 antagonist -73.5
COc1ccc(S(=O)(=O)c2c(O)c3ccc(C(=O)Nc4ccccc4Cl)cc3[nH]c2=O)cc1	TRHR enhancer 32
CC(C)N1CCc2c(sc(NC(=O)c3ccco3)c2C(N)=O)C1	none
CC(=O)CCC(=O)NC1CCCc2c1cnn2-c1ccc(C(C)(C)C)cc1 (configuration not stated)	D1 antagonist -37.4
COc1ccc(NC(=O)C(=O)NCC(c2cccnc2)N2CCc3ccccc3C2)cc1 (configuration not stated)	D1 antagonist -40
COc1cc(C(C)=O)ccc1OCC(O)CN1CCN(S(=O)(=O)c2ccccc2)CC1 (configuration not stated)	D1 antagonist -31
O=C(NC1CCCCC1)C(=O)N(Cc1cccnc1)C(C(=O)NCc1ccco1)c1ccccc1 (configuration not stated)	D1 antagonist -35.2
CC(Oc1ccccc1)C(=O)Nc1ccc(C(=O)OCc2cc(=O)n3ccsc3n2)cc1 (configuration not stated)	none
CN(C)CC1CCCCC1C1(O)c2ccccc2CSc2sccc21 (configuration not stated)	D1 agonist 78
O=C(Nc1ccccc1C(F)(F)F)NC1CCCCC1	none
CCOC(=O)C1CCCN(C2=NC(=O)/C(=C/c3ccc(N(C)C)cc3)S2)C1 (configuration not stated)	D1 agonist 60.1
CC1=C(C(=O)Nc2cccnc2)C(c2cccc(Br)c2)n2nc(SCc3ccccc3)nc2N1 (configuration not stated)	none
O=C(CSc1nnc(Cc2cc(=O)[nH]c(=O)[nH]2)n1-c1ccccc1)N1CCCCC1	none
Fc1ccc(CNC(=S)NCc2cccc(Cl)c2)cc1	D1 antagonist -32.6
NC(=O)N/N=C/c1ccc(-c2ccc([N+](=O)[O-])cc2)o1	none
CC(C)Cc1csc(NC(=O)c2ccc(Cl)cc2)c1C(=O)O	D1 antagonist -31
Cc1cccn2c(=O)c(/C=C(\C#N)S(=O)(=O)c3ccccc3)c(N3CCC(C(N)=O)CC3)nc12	none
Cc1ccc(C)c(NC(=O)c2nc(S(=O)(=O)Cc3ccc(F)cc3)ncc2Cl)c1	D1 antagonist -36.6
O=C1C2C3c4ccccc4C(c4ccccc43)C2C(=O)N1Cc1ccccn1 (configuration not stated)	none
CC1CCCCN1CCCNC(=O)c1cc(Sc2ccc(Cl)cc2)nc2ccccc12 (configuration not stated)	none
CCCN(C(=O)c1ccc2c(SCC(=O)O)c3c(nc2c1)CCC3)c1cccc(C)c1	D1 antagonist -39
O=C(NCc1ccc(F)cc1)C1CCCN(C(=O)Nc2ccccc2)C1 (configuration not stated)	none
CN1CCc2nc3sc(C(=O)Nc4c(F)cccc4F)c(N)c3cc2C1	none
COc1ccc(CNC(=O)C2CCN(C(=O)c3ccc(-n4ccc5ccccc54)s3)CC2)cc1	none
COc1cc(/C=C2\C(C)=C(C#N)c3nc(N)c(C#N)c(C)c32)ccc1OCC(=O)O	D1 antagonist -57.2
COc1cc(/C=N/NC(=O)c2ccc(-c3ccccc3)cc2)cc(OC)c1OC	none
COc1ccc(Cn2cc(S(=O)(=O)c3ccc(C)cc3)c(=O)c3cc(F)ccc32)cc1	none
Cc1ccc(CN2CCc3nc(N4CCN(C)CC4)ncc3C2)s1	none
